Measured values from PubChem BioAssay AID645 (SRMLSC, 2007).
Among all 65,000 compounds or so, about 450 (0.69%) were called active. The full list was thinned out, with actives kept by preference. A number with no mark means an inactive call.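 How the source made its calls: active means HER2 level under 5% of the carrier-only control; inconclusive means no clear call, values can overlap the other calls; inactive means the rest.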

molecular target: Receptor tyrosine-protein kinase erbB-2 (Homo sapiens) (UniProt P04626); assay: inhibitors of Her2 protein expression, primary screen, SKBR-3 cells, AlphaScreen, 66K library (AID 645); conditions: SKBR-3 HER2 protein level, 18-24 h, at 10 µM, active compounds read low;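 further: 100% = DMSO carrier and 0% = 500 nM PU-H71 HSP90 inhibitor; lower value means stronger loss of Her2 protein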
Sequence (P04626 whole entry, looked up): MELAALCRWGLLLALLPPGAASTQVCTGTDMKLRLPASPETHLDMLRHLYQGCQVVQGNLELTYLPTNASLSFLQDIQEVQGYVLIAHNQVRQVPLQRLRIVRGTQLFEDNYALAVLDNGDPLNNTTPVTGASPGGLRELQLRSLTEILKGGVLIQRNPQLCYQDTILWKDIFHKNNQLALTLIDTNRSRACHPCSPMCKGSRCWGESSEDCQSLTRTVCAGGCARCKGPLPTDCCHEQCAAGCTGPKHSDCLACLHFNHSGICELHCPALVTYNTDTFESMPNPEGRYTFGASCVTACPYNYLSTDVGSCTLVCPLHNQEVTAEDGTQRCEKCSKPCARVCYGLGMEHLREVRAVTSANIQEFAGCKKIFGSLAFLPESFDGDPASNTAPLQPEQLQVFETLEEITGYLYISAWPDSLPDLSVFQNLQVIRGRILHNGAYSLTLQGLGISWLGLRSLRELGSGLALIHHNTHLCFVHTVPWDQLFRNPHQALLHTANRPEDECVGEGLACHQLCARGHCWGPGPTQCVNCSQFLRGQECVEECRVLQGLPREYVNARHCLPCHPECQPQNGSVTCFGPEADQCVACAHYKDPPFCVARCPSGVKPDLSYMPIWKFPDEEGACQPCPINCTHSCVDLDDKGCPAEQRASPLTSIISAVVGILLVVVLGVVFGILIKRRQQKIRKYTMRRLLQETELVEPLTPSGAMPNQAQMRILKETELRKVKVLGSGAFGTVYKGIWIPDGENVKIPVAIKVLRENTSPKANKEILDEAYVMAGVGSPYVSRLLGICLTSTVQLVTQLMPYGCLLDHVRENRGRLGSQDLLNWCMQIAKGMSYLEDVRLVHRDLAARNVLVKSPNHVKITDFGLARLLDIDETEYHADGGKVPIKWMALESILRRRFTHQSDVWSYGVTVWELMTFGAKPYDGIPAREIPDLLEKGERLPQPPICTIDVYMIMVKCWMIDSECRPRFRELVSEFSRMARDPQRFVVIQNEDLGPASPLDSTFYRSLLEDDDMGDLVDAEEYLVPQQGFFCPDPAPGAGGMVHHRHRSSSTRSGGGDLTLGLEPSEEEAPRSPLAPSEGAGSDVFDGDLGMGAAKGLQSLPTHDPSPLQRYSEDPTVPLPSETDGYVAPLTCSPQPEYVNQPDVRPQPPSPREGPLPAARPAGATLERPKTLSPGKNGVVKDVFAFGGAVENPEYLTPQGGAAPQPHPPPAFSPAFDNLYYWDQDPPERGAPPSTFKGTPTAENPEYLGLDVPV

SMILES | HER2 level % of control
COCCNCCOCCOc1cccc(OC)c1 | 102%
CCOC(=O)N1CCC(NC(=O)c2cnn3ccccc23)CC1 | 106%
CC(C)C(=O)N1CCN(CCN=CC2=C(O)CC(c3ccco3)CC2=O)CC1 (stereo unspecified) | 116%
COc1ccc(-c2nnc(SC(=O)N3c4ccccc4Sc4ccccc43)o2)cc1 | -15.7% (active)
COc1ccccc1-c1nnc(SCC(=O)Nc2cc(C)on2)o1 | 92.1%
COc1ccc(-c2c(C)nn3c(N4CCC(C(=O)N5CCCCC5)CC4)cc(C)nc23)cc1OC | 83.2%
CC(=O)N1CCN(c2cccc(C)c2C)CC1 | 110%
Cc1cc(C)nc(NC(=O)C(C)N2C(=O)c3ccccc3C2=O)n1 (stereo unspecified) | 89.5%
O=C1c2ccccc2C(O)N1Cc1ccccc1Cl (stereo unspecified) | 99%
CCCC1C(c2ccccc2)C(C#N)(C#N)C2(C#N)CC1(N)NC2=O (stereo unspecified) | -19.3% (active)
CCN(CC)C(=O)C1CCC(C)(C(=O)O)C1(C)C (stereo unspecified) | 100%
Brc1cnc(N2CCCC2)nc1N1CCCCC1 | 69.2%
C/C(=C\C(=O)c1ccccc1)Nc1cccc(O)c1 | 58.9%
Cc1nc2sc(C(c3ccco3)N3CCOCC3)c(O)n2n1 (stereo unspecified) | 51%
O=C(Nc1cccc(Cl)c1)OCc1ccccn1 | 91.3%
CCOC(=O)C1CCCN(C(=O)c2sc3nc(C)nc(N4CCOCC4)c3c2C)C1 (stereo unspecified) | 87.2%
CCOP1(=O)C=C(C(C)(C)C)OC1c1ccc(F)cc1 (stereo unspecified) | -28.1% (active)
Cc1nc(-c2ccc(NC(=O)c3cccs3)cc2)cs1 | 103%
Cc1cc(C)c2c(c1)c(C)cc1nnc(SCC(=O)NCc3ccco3)n12 | 104%
CC(NC(=O)CSc1nc2c(cc1C#N)CN(C)CC2)c1ccccc1 (stereo unspecified) | 110%
CCCCN(CC)CCCNC(=O)CS(=O)(=O)Cc1nc(-c2cccc(OC)c2)oc1C | 80.5%

SMILES | HER2 level % of control
CC(C)(C)n1nnnc1C(c1ccc2ncccc2c1)N1CCSCC1 (stereo unspecified) | 92.2%
CCc1cc2c(=O)c(-c3ccon3)c(N)oc2cc1OC | 49.1%
CC1CC(c2ccccc2)n2nc(NC(=O)c3cccs3)nc2N1 (stereo unspecified) | 89%
Cn1c(=O)c2c(nc(N3CCCCCC3)n2CC(O)COc2ccc(Cl)cc2)n(C)c1=O (stereo unspecified) | 89%
Cc1cc(=O)[nH]c(SCc2cc(Cl)ccc2OC(F)F)n1 | 103%
COc1ccccc1NC(=O)C1=C(C)NC2=C(C(=O)CCC2)C1c1ccc(C)o1 (stereo unspecified) | 90.6%
COc1ccc(CN2CN(C(C)C)CSC2=S)cc1 | 10.7%
COc1ccccc1N1CCN(C(=O)CN(Cc2ccc(Cl)cc2)S(C)(=O)=O)CC1 | 68.2%
Cn1c(SCC(=O)Nc2cccc(O)c2)nnc1-c1ccc(S(=O)(=O)N2CCOCC2)cc1 | 100%
COc1ccc(C(=O)N2CCC(C(=O)Nc3cccc(C)c3)CC2)cc1OC | 97.1%
COc1ccc(N2C(=O)CN=C2Nc2cccc(C)c2C)cc1OC | 70.2%
Brc1ccc(OCCn2ccnc2)cc1 | 109%
CCn1cc(C(=O)NCC2CCCO2)c(=O)c2cc(S(=O)(=O)N3CCCCC3)ccc21 (stereo unspecified) | 108%
COC(=O)CN(c1nc(C)c(Cl)c(OC)n1)S(=O)(=O)c1ccc(C)cc1 | 103%
N#Cc1c(NC(=O)CSc2nc3ccccc3c(=O)n2Cc2ccco2)sc2c1CCCC2 | 70.4%
CCn1nc(C(=O)OCC(=O)N2c3ccccc3CC2C)c2ccccc2c1=O (stereo unspecified) | 106%
Cc1cc(NC(=O)CN2CCCCC2C)nc2c1c(=O)oc1ccccc12 (stereo unspecified) | 70%
COc1ccc(OCC(=O)OCCN(C)C)cc1 | 117%
CC1(C)CC(O)C(CCC(O)c2ccccc2)C(C)(C)N1 (stereo unspecified) | 89.8%
CCN1C(=O)/C(=C2\SC(N3CCCCC3)=NC2=O)c2ccccc21 | 121%
O=C(c1ccco1)N1CCN(C(=O)C2c3ccccc3Oc3ccccc32)CC1 | 100%

SMILES | HER2 level % of control
N#Cc1ccc(CSc2nnc(-c3ccccn3)n2-c2ccc(Cl)cc2)cc1 | 41.4%
COc1cc(Br)cc(/C=N/c2ncn[nH]2)c1O | 92.3%
O.O.O.O=S(=O)([O-])OC[C@H]1O[C@@H](O[C@]2(COS(=O)(=O)[O-])O[C@H](OS(=O)(=O)[O-])[C@@H](OS(=O)(=O)[O-])[C@@H]2OS(=O)(=O)[O-])[C@H](OS(=O)(=O)[O-])[C@@H](OS(=O)(=O)[O-])[C@@H]1OS(=O)(=O)[O-].[Al] | 102%
Cn1c(=O)c2c(nc(CN3CCOCC3)n2Cc2ccccc2)n(C)c1=O | 75.7%
Cc1nc2cc(-c3ccc(F)cc3)nn2c(N2CCOCC2)c1C | 49.6%
Cc1ccc(S(=O)(=O)N2CCC(C(=O)N[C@@H](C)C(=O)NCCc3ccccc3)CC2)cc1 | -21.9% (active)
COc1cc(C2C(C(=O)Nc3ccccc3OC)=C(C)Nc3ncnn32)ccc1O (stereo unspecified) | 106%
CC(=O)Nc1nc(C)c(Cc2ccccc2)c(=O)[nH]1 | 142%
COc1cccc(NC(=O)C(C)Oc2ccccc2)c1 (stereo unspecified) | 87.6%
OC1CN=C2Sc3ccccc3N2C1 (stereo unspecified) | 119%
O=C1CSC(=O)N1CCOCCN1C(=O)CSC1=O | 104%
CC(=O)Nc1ccc(S(=O)(=O)Nc2cccc(NC(=O)C(C)(C)C)c2)cc1 | 127%
CCCC1CC(C)(C(=O)Cn2[nH]c(=O)ccc2=O)OC1=O (stereo unspecified) | 109%
C=C(C)COc1ccc(-c2n[nH]c(C)c2-c2ccccc2OC)c(O)c1 | -9.89% (active)
COc1cc(NS(=O)(=O)c2ccc(NC(C)=O)cc2)cc(OC)c1 | 90.4%
CCC(c1nnnn1Cc1ccco1)N(CCc1ccccc1)Cc1cc2ccc(OC)cc2[nH]c1=O (stereo unspecified) | 76.1%
Cn1c2c(c(=O)n(C)c1=O)C1c3ccccc3OCC1C(C)(C)O2 (stereo unspecified) | 99.2%
CCCC(NS(=O)(=O)c1ccc(OC)cc1)C(=O)O (stereo unspecified) | 96.9%
CSc1cccc(NC(=O)CSc2ccccc2)c1 | 95.7%
